Out of some 1,600 compounds screened, about 990 (62%) were called active. Inconclusive results (about 30%) are left out. The call rests on the fitted dose curve; in most records, active means well fitted inhibition curve with a large enough effect; inconclusive means small, poorly fitted or top-dose-only effect; inactive means no such curve, though single readings can be large or run the other way. The set was probably picked from earlier hits. These entries were drawn from the full list.
Assay: qHTS for Inhibitors of TGF-b: Confirmation of Cherry Picks; further: nearly all actives have a fitted effect of over 65% in size
Settings: HepG2 CAGA-GFP TGF-b reporter, GFP fluorescence, 18 h, cells stimulated with TGF-beta, 500 pg/mL; series mostly up to 46.1 µM
From the text: TGF-b is a main component in the TGF-b signaling pathway which plays diverse roles in cellular and development pathways. TGF-b is mediated through transcription factors called "Smads". Although the Smad-dependent pathway is the primary canonical TGF-b signaling mode, TGF-b1 can also activate alternative signaling pathways, including those involving MAPK (ERK, JNK and p38). This interaction may mediate or enhance Smad-dependent responses, or can exert Smad-independent effects. The complexity of this signaling cascade allows the TGF-b superfamily to perform unique, overlapping or redundant functions. We believe that targeting the TGF-beta pathway at the Smad-transcription factor level may eliminate the consequences of disrupting the entire pathway and offer specificity without affecting other signaling pathways. Smad3 is the primary transducer of TGF-b's signals and Smad3 regulates many functions attributed to TGF-b signaling. We hypothesize that Smad3 inhibitors will selectively eliminate Smad3-specific TGF-beta signals without undesired off-target effects. We aim to identify Smad3-small molecule antagonists using a quantitative high throughput screening (qHTS) approach. In this assay, hits identified from the primary screen were re-tested. MH087449NIH Chemical Genomics Center [NCGC] NIH Molecular Libraries Probe Centers Network [MLPCN] MLPCN Grant: MH087449 Assay Submitter (PI): Sushil Rane, National Institute of Diabetes and Kidney Diseases
Suspensions of trypsinized HEPG2 CAGA-GFP cells were dispensed into white, tissue culture-treated, solid 1536-well plates at 5uL/well (1000 cells/well final concentration) in DMEM medium supplemented with 1% FBS. Plates were incubated at 37 degrees C for 2 hours, after which 23 nL of compounds or DMSO were delivered to each well using a pin tool. One uL of recombinant TGF-beta in DMEM (1% FBS) was then dispensed (500 pg/mL final concentration), and plates were incubated at 37 degrees C for 18 hours. The plates were measured on an Acumen eX3 Explorer plate reader for GFP fluorescence (ex488/em500-530). GFP values were calculated by determining the mean GFP fluorescence of individual cells, and compiling these values for each well to determine a total well GFP signal. The %Activity was determined from the corrected fluorescence values. A titration of the known TGF-B inhibitor SB431542 was included to monitor plate performance, while unstimulated HEPG2 (-TGF-B) control wells were used to normalize %Activity of identified inhibitors; unstimulated wells corresponded to 100%Activity (full inhibition), while stimulated cell controls (+DMSO) were used to normalize 0%Activity (no inhibition). Concentration-response curves were fitted to the signals arising from the resulting fluorescence. The concentration-effect curves were then classified based on curve quality (r2), response magnitude and degree of measured activity, and compounds were subsequently categorized based on their curve class.
Potency means the concentration at half of the fitted maximal effect.

SMILES | Potency
CN(C)c1nc(N)nc(CSc2nnnn2-c2cccc3ccccc23)n1 | 7.31 µM (active)
CC(=O)c1cccc(-c2cnc3c(NC=O)cc(-c4ccc(N(C)C)cc4)cn23)c1 | 7.31 µM (active)
Clc1cccc(Cc2c(-c3cccc(Cl)c3)nc3ccc(Cl)cn23)c1 | 18.4 µM (active)
COc1cc(NC(=O)c2[nH]cnc2C(N)=O)cc(C(=O)Nc2cccc(C(F)(F)F)c2)c1 | 16.4 µM (active)
Clc1ccc(Nc2nc(-c3cccs3)cs2)nc1 | 13 µM (active)
COC(=O)N/N=C/c1cn(CCCOc2ccc(C)cc2)c2ccccc12 | 14.6 µM (active)
Cc1nn(-c2ccccc2)c(C)c1/C=N/NC(=O)CSc1nc2ccccc2c(=O)n1-c1ccccc1 | 2.31 µM (active)
OCC1OC(n2cnc3c(N4CCCC4)ncnc32)C(O)C1O (stereo not given) | 2.59 µM (active)
CCN(CC)C(=O)C1=C(C)N(Cc2ccc(C(C)(C)C)cc2)C(=O)C(CC(=O)NCc2cccc3ccccc23)C1 (stereo not given) | 14.6 µM (active)
c1ccc(-c2cn3c(n2)CCc2ccc4cccnc4c2-3)cc1 | inactive
Cc1ccc(CN2CC(N3CCC(Cc4ccccc4)CC3)CS2(=O)=O)cc1 (stereo not given) | 20.6 µM (active)
COc1ccc(CC(=O)Nc2ccccc2NC(=O)c2ccco2)cc1OC | inactive
COc1ccc2nc(N3CCN(C(=O)c4ccc([N+](=O)[O-])o4)CC3)sc2c1 | 20.6 µM (active)
Cc1nc(/N=C(\N)NC(=O)NC2CCCCC2)nc2ccccc12 | 11.6 µM (active)
CCCOc1ccccc1C1CC(=O)Nc2cc3c(cc21)OCO3 (stereo not given) | 8.2 µM (active)
Cc1cccc(NS(=O)(=O)c2ccc(-c3cnc(C4CC4)o3)cc2)c1 | 16.4 µM (active)
COc1cc(NC(=O)c2ccccc2NS(=O)(=O)c2ccc(Cl)s2)cc(OC)c1 | 5.8 µM (active)
O=[N+]([O-])c1ccccc1S(=O)(=O)Nc1cccc2cccnc12 | 13 µM (active)
c1ccc2cc3c(NCCN4CCOCC4)ccnc3cc2c1 | 18.4 µM (active)
CCOC(=O)C1=C(N)N(c2ccc(C)cc2)C2=C(C(=O)CCC2)C1c1cccs1 (stereo not given) | 23.1 µM (active)
CCOc1ccc(CCN2C(=S)N([C@@H](CC(C)C)CN3CCC[C@@H]3CN3C(=S)NC[C@@H]3Cc3ccc(O)cc3)C[C@@H]2CC(C)C)cc1 | 18.4 µM (active)
O=C(Nc1ccc(C2CC2(Cl)Cl)cc1)c1cccc([N+](=O)[O-])c1 (stereo not given) | inactive
CCC(C)N1C(=O)S/C(=C/c2ccc(Sc3nc4ccccc4[nH]3)o2)C1=O (stereo not given) | 5.17 µM (active)
COC(=O)COc1cccc2c(=O)n(CC(=O)NCc3ccccc3)ccc12 | inactive
CC(=NNC(=S)N1CCCCCC1)c1ccccn1 | 0.651 µM (active)
CC(=O)c1ccc(-c2cnc3c(NC=O)cc(-c4cccc(NS(C)(=O)=O)c4)cn23)cc1 | 0.731 µM (active)
COc1cccc2sc(N(CCCN(C)C)C(=O)CCS(=O)(=O)c3ccccc3)nc12 | 3.26 µM (active)
O=C(/C(=C/c1cccc(Cl)c1)c1nc2ccccc2[nH]1)c1ccccc1 | 2.91 µM (active)

SMILES | Potency
S=C(NCC1COc2ccccc2O1)Nc1ccc(Br)cc1 (stereo not given) | 18.4 µM (active)
Cn1c(=O)n(C)c2cc(S(=O)(=O)N3CCCc4ccccc43)ccc21 | inactive
Cc1oc2c(F)c(F)c(F)c(F)c2c1S(=O)(=O)Nc1cccc(C(F)(F)F)c1 | 20.6 µM (active)
OCCCNc1nccc(-c2cc(Nc3cccc(Cl)c3)ncn2)n1 | 0.411 µM (active)
Clc1ccc2c(c1)C1=C(C(c3ccncc3)O2)C(c2ccc(Br)cc2)n2ncnc2N1 (stereo not given) | 2.31 µM (active)
O=C(Nc1nnc(S(=O)(=O)N2CCCCCC2)s1)c1cccc(Br)c1 | 23.1 µM (active)
COc1cc(CC(=O)Nc2nc(-c3ccc(F)c(F)c3)cs2)cc(OC)c1OC | 11.6 µM (active)
COc1ccc(C(=O)c2c3ccc([N+](=O)[O-])cc3[n+]([O-])n2CCCN)cc1 | 18.4 µM (active)
Cc1cccc2sc(N(CCCN(C)C)C(=O)CCS(=O)(=O)c3ccccc3)nc12 | 5.17 µM (active)
O=C(Nc1ccc(Br)cn1)c1ccc([N+](=O)[O-])o1 | 18.4 µM (active)
COc1ccc(C)cc1S(=O)(=O)N1CCN(S(=O)(=O)c2cc(C(=O)O)ccc2C)CC1 | inactive
CCCOc1ccc(F)cc1-c1cc(C(=O)Nc2ccc(F)c(Cl)c2)[nH]n1 | 20.6 µM (active)
Cc1cccc(NC(=O)c2nc(S(=O)(=O)Cc3ccccc3)ncc2Cl)c1 | 4.11 µM (active)
COc1cc(/C=C2\Oc3ccc(C#Cc4ccc(O)cc4)cc3C2=O)cc(OC)c1 | 6.51 µM (active)
Oc1c(CN2CCN(c3ccc(F)cc3)CC2)cc(Cl)c2cccnc12 | 6.51 µM (active)
O=C(NC1=CC(=O)c2ccccc2C1=O)c1ccccc1 | 5.17 µM (active)
Cc1ccc(S(=O)(=O)Nc2nc3ccccc3nc2N2CCc3ccccc3C2)cc1 | 18.4 µM (active)
CN(C)c1nc(=Nc2cccc(Cl)c2)ss1 | 5.17 µM (active)
COc1cc(NC(=O)COC(=O)c2ccc([N+](=O)[O-])s2)cc(OC)c1OC | 23.1 µM (active)
CN(c1ccccc1)S(=O)(=O)c1ccc(C(=O)N2CCN(c3ccccc3Cl)CC2)cc1 | 5.8 µM (active)
COc1ccc(CNC(=O)C[C@H]2C[C@H](C(=O)N3CCOCC3)[C@@]3(CCC4CCCC4)c4[nH]c5ccc(Cl)cc5c4CCN3C2=O)cc1OC | 4.61 µM (active)
COc1ccc(-c2onc(C)c2-c2ccc3c(c2)OCCO3)c(O)c1 | 16.4 µM (active)
CN(C)CCNC(=O)c1ccc(Cl)c2cc3ccccc3nc12 | 3.26 µM (active)
Cc1cccc(-c2nc(Nc3ccc(O)cc3)c3ccccc3n2)c1 | 18.4 µM (active)
Cc1ccnc(NC(=O)C2CCN(S(=O)(=O)c3c(C)c(C)cc(C)c3C)CC2)c1 | 7.31 µM (active)
O=C(Nc1ccc(Cl)cc1)Nc1nnc(/C=C/c2ccccc2)s1 | inactive
Cc1cccc(CS(=O)(=O)c2ncc(Cl)c(C(=O)Nc3ccc(F)cc3)n2)c1 | 5.17 µM (active)
